The record followed here is PubChem BioAssay AID651916 (Vanderbilt Specialized Chemistry Center, 2012).

The source made the active and inactive calls. How the calls were made is not given here.

The target of the test is Histone deacetylase 3 (Homo sapiens) (UniProt O15379). In words: inhibitors of recombinant human HDAC3 – biochemical, selectivity assay for E-cadherin restoration project, profiling panel (AID 651916).
Sequence of Histone deacetylase 3 (Homo sapiens) (O15379 whole entry, looked up): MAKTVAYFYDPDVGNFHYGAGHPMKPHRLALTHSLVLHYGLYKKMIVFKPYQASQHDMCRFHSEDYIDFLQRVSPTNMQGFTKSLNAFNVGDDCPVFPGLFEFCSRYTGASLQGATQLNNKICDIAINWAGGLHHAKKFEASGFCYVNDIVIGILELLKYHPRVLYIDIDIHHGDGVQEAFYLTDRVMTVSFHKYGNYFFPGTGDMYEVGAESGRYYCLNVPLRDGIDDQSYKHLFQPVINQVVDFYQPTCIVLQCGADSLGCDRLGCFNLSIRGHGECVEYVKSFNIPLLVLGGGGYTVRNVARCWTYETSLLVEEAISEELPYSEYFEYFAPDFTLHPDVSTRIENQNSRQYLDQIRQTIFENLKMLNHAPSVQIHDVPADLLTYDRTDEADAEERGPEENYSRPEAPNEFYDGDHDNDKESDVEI

Regarding `O=C(NCCCNC(=O)c1ccc[nH]c1=O)c1cc(-c2ccccc2)on1`, the result was inactive.
